Results reported in PubChem BioAssay AID1159506 (National Center for Advancing Translational Sciences (NCATS), 2015).
Over roughly 59,000 sequences, the read-out has its median near -0.00055; the lowest 2% begin near -2. The entries come from a sample that favours the lowest values as a whole.

Experiment: Identification of proteins required for the processing of the EWS-FLI1 nascent transcript;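 also: robust z of luciferase light less the median z of siRNAs with the same seed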
Conditions: TC32 Ewing sarcoma NR0B1-luc vs CMV-luc (EWS-FLI1 target promoter against control promoter), 48 h; screened at 20 nM (by protocol)
In short: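 Three siRNAs per gene, each in a separate well at 20 nM, were transfected into TC32 cells bearing either reporter construct. Luminescence was measured two days on, and per-gene comparison relied on seed-corrected Z values.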

Question: Which seed-corrected z-score does the source give for ACUGGAACAAGAACCGUCC against PDIA5 here?
Answer: 0.508

Question: Which seed-corrected z-score does the source give for ACAGUAUCCUCAGAUGUCC against SHROOM2 here?
Answer: 0.0618

Question: With UAACGGAUGGUGUGGUUUC against BCOR as the sequence, how does the seed-corrected z-score read?
Answer: -0.0753

Question: For AUCAUUAUCCUUCUCAUCC against IRF6, which seed-corrected z-score is on record?
Answer: -0.561

Question: Which seed-corrected z-score does the source give for UUUGUCUUUUGCAUCUUUC against SFPQ here?
Answer: -2.66

Question: Which seed-corrected z-score does the source give for UGUUGGAUAAGGUUAGAAC against ZNF34 here?
Answer: 0.0223

Question: For UGUCUUUCAAACGUAGGCC against ZNF792, which seed-corrected z-score is on record?
Answer: -3.5

Question: For UGGUGAUUCAGAUAGCUGG against ARHGAP11A, which seed-corrected z-score is on record?
Answer: -0.84

Question: With UAUAUCAAAAUCCACUCGC against NDUFAF6 as the sequence, how does the seed-corrected z-score read?
Answer: 1.27

Question: For UCACGGUGCACAAAGUUCU against ZAP70, which seed-corrected z-score is on record?
Answer: -0.0104

Question: With UCACUGUAUCUAAUAAAGC against FRG1JP as the sequence, how does the seed-corrected z-score read?
Answer: -0.744

Question: For UGUGGAUUCGCAUUCGUGC against WNT10B, which seed-corrected z-score is on record?
Answer: -0.172

Question: Which seed-corrected z-score does the source give for UCCGAUAGAGGUUAGACCG against PPT2 here?
Answer: -0.518

Question: With AGAGUUUCCUGAGUCUUCU against TPD52L2 as the sequence, how does the seed-corrected z-score read?
Answer: -2.41

Question: Which seed-corrected z-score does the source give for UUCUGUGGAAGAUUUCUGG against TOP3A here?
Answer: -0.163

Question: For UUGGGUCAAUCCAUUUCUC against C10orf55, which seed-corrected z-score is on record?
Answer: 0.749

Question: With UUGGUAGGCAUCGUAGUAG against CLDN2 as the sequence, how does the seed-corrected z-score read?
Answer: 0.894

Question: With UUUCUGUCCAGCAUAUGUA against SSU72 as the sequence, how does the seed-corrected z-score read?
Answer: -0.804

Question: For AUGGUGAAGACGUAGUUGC against CACNA1H, which seed-corrected z-score is on record?
Answer: -1.21

Question: With AACUAAACCAGCUCGCUUC against LRRC8C as the sequence, how does the seed-corrected z-score read?
Answer: 2.39

Question: For AUUCUUACCACAACUAUCC against SRP14, which seed-corrected z-score is on record?
Answer: -0.807

Question: With UAGGCGAAUACAGUUAGGG against PRDM11 as the sequence, how does the seed-corrected z-score read?
Answer: -0.0836

Question: For UUUGUAGAGAAGUUUCACC against ZNF517, which seed-corrected z-score is on record?
Answer: 0.211

Question: For AGUGAAUCGAGAGCAAUGG against ELP5, which seed-corrected z-score is on record?
Answer: 0.672

Question: With ACAAUGUAUACUGUAGUCC against CDHR2 as the sequence, how does the seed-corrected z-score read?
Answer: 0.247

Question: With UUAAUGUAUGGGUUGACUC against PLS1 as the sequence, how does the seed-corrected z-score read?
Answer: -0.413

Question: With UCUGCUUGUAGUGAAAGUC against DUSP9 as the sequence, how does the seed-corrected z-score read?
Answer: -3.42

Question: Which seed-corrected z-score does the source give for UGCAGGUUCAGCUUGUCUG against LGALS2 here?
Answer: -2.58

Question: With UCUGAGUCCUCUGUAACCU against MZF1 as the sequence, how does the seed-corrected z-score read?
Answer: -2.17

Question: With AAAGUUUAAGCAACCGUCG against RPS23P8 as the sequence, how does the seed-corrected z-score read?
Answer: 1.69

Question: Which seed-corrected z-score does the source give for UAUGGAGAGAGAAUAACUG against SDHC here?
Answer: 0.151

Question: Which seed-corrected z-score does the source give for UACUCUUUUCCACGAAUCC against CCDC141 here?
Answer: -0.626

Question: With AUACCUUUCAGGAUGAGGG against TMEM178A as the sequence, how does the seed-corrected z-score read?
Answer: -0.305

Question: With UCUAUGUCUCAGGUACUGC against CCDC15 as the sequence, how does the seed-corrected z-score read?
Answer: 0.12

Question: With AUCGUGAAGAGAUACUCCG against MAPKBP1 as the sequence, how does the seed-corrected z-score read?
Answer: 0.318

Question: With AUAGGGUAUAGCUCCAGUC against CIART as the sequence, how does the seed-corrected z-score read?
Answer: 1.2

Question: For AAACACUCCACUGAUGUGC against IFT140, which seed-corrected z-score is on record?
Answer: -0.256

Question: With UCAGCAUAUAGCAGGAUCC against NPR2 as the sequence, how does the seed-corrected z-score read?
Answer: -0.565

Question: Which seed-corrected z-score does the source give for AACAUCUCCAAUGAUAGGG against NR0B2 here?
Answer: -2.16

Question: With UUCAUGUUCAGAGUCAACG against SSRP1 as the sequence, how does the seed-corrected z-score read?
Answer: 1.02

Question: Which seed-corrected z-score does the source give for UGAUGGUCAACUUGAUGCC against LCK here?
Answer: -4.01

Question: Which seed-corrected z-score does the source give for UUCCCGUGAACCGUUGAUC against PNLIPRP3 here?
Answer: 0.389

Question: Which seed-corrected z-score does the source give for UUGUCUAGAAAAGUCCUGG against UMODL1 here?
Answer: -2.58

Question: For UGUGGAUGCGGCGAUGUUC against ZNF574, which seed-corrected z-score is on record?
Answer: 0.836

Question: For AAACCUUUUGCAUCUAUGG against GSTA12P, which seed-corrected z-score is on record?
Answer: 0.753

Question: With UAAUGUAGAACAUUUUGAC against LECT2 as the sequence, how does the seed-corrected z-score read?
Answer: 0.659

Question: Which seed-corrected z-score does the source give for UAAUCUUUAUUGUCACUAG against GRB7 here?
Answer: -0.659

Question: With UUUAUAAAGAGGGUGGAUC against SGCB as the sequence, how does the seed-corrected z-score read?
Answer: -0.0761

Question: For UCAGUUUGGAAUGAGGAGG against LOC345051, which seed-corrected z-score is on record?
Answer: -0.469

Question: For UAUGCACAAAGUUUGUGGG against CDC42SE2, which seed-corrected z-score is on record?
Answer: -0.65

Question: Which seed-corrected z-score does the source give for UGCAGUAAACAUUUCGUUG against ADAMTS9 here?
Answer: -0.75

Question: For UCUAGACCUAUGGACAGUC against WDFY2, which seed-corrected z-score is on record?
Answer: -0.0809

Question: For UAUAAGUUUCCUCCCAUGC against TM6SF1, which seed-corrected z-score is on record?
Answer: 0.269

Question: Which seed-corrected z-score does the source give for UCUCUGUAUGUGACUGUGA against SNRPD3 here?
Answer: -2.85

Question: For AAUUGUCGUAGUCAGUAUC against PAEP, which seed-corrected z-score is on record?
Answer: -0.99

Question: With UCAAGGACCAGGCCGUUUU against ALG1L3P as the sequence, how does the seed-corrected z-score read?
Answer: 1.09

Question: For UGUUAUCCGAGUAUAAUAC against PSMD12, which seed-corrected z-score is on record?
Answer: -2.56

Question: For AACUUGAGGAGGGUAAGUG against SERPINF2, which seed-corrected z-score is on record?
Answer: -2.44

Question: With UGAACUUGCACACUUGAGU against KLK7 as the sequence, how does the seed-corrected z-score read?
Answer: 0.253

Question: With UUAGGCUCUUUGUAUGUCC against ELOVL4 as the sequence, how does the seed-corrected z-score read?
Answer: 0.198

Question: For AAACUUGCGAUCUCAUAUG against FBXW12, which seed-corrected z-score is on record?
Answer: -0.183

Question: For UUGAGUGCAAAGGCUUGUC against SLC25A12, which seed-corrected z-score is on record?
Answer: 1.4

Question: Which seed-corrected z-score does the source give for UCAUAGUCCGCGAUCACCU against EDF1 here?
Answer: -0.388

Question: With AAAACGACUCUUCAUACUG against CLRN2 as the sequence, how does the seed-corrected z-score read?
Answer: -1.29

Question: For ACAGCUACCACAAAUGCAG against NDUFB3, which seed-corrected z-score is on record?
Answer: 1.34

Question: For AAUAUGUCGUUGUAAGUGC against ZNF644, which seed-corrected z-score is on record?
Answer: -0.209

Question: For UCUGGAUCUGGUUUGCUGC against ZBTB3, which seed-corrected z-score is on record?
Answer: -1.18

Question: With AAAUCGUUCAAUUACAUCC against ADAM17 as the sequence, how does the seed-corrected z-score read?
Answer: 0.501

Question: With ACAAUUUCAAGCUCCUGUC against MAGOHB as the sequence, how does the seed-corrected z-score read?
Answer: -1.58

Question: With UCUUCUUCACGAGUUGAGG against GPRC5A as the sequence, how does the seed-corrected z-score read?
Answer: -0.133

Question: Which seed-corrected z-score does the source give for UUCGAGAGACUGACAUGCG against SYT14P1 here?
Answer: -0.0146

Question: For UGCAUAAUAAGUCAUGUGG against DCN, which seed-corrected z-score is on record?
Answer: -0.34

Question: With UUCUUAUUGAGUUUCAGCC against MSN as the sequence, how does the seed-corrected z-score read?
Answer: 0.564

Question: With UGCUUGCGAACAAACAGCC against SCD5 as the sequence, how does the seed-corrected z-score read?
Answer: 0.624

Question: Which seed-corrected z-score does the source give for UAACUGUUCACCGCGUCCA against LINC01530 here?
Answer: -0.696

Question: For UUUCCUCUUAGUCAACUUC against CHIC1, which seed-corrected z-score is on record?
Answer: -0.602

Question: Which seed-corrected z-score does the source give for AAACGUACAUGAUGGGAGC against GPR155 here?
Answer: -0.807

Question: Which seed-corrected z-score does the source give for UUCUGUUCAAAUCCAUUGG against BUD13 here?
Answer: -0.753

Question: With UACAAGCCCAGUUGAGAUC against DSTNP4 as the sequence, how does the seed-corrected z-score read?
Answer: -0.547

Question: With AAUGCUUUUAAUGCUCUUC against CARHSP1 as the sequence, how does the seed-corrected z-score read?
Answer: -0.968

Question: Which seed-corrected z-score does the source give for AAUGUUGUGAUUAAGUAAG against DFNB59 here?
Answer: -2.62

Question: For UCUGUUCGAUCAUCCGUGC against ACP6, which seed-corrected z-score is on record?
Answer: -0.281

Question: For UGAGUUUCCGUACCACACC against PRDM12, which seed-corrected z-score is on record?
Answer: -2.92

Question: Which seed-corrected z-score does the source give for UCUCUUGAUGUGGACACUC against ITGAD here?
Answer: -0.0619

Question: With UUGCUUUCGAGACCAGCUC against C11orf16 as the sequence, how does the seed-corrected z-score read?
Answer: -2.33
